Results published in PubChem BioAssay (NCI).
This is part of a sample that, as a whole, favours compounds with a hit. Of some 83,000 tested, about 20% had one in any assay.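 Values shown are percent growth following 48 h exposure of cells in 96-well plates to a single concentration of compound; below 10 was considered active.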 A number with no mark means an inactive call. Activity calls are given as the source filed them.

What was measured:
Test in all cases: NCI-60 one-dose screen, 48 h (100 = growth as untreated, 0 = no growth, -100 = all killed)
Settings in all cases: 10 µM unless noted
T-47D breast = tested on: T-47D breast
BT-549 breast = tested on: BT-549 breast
MDA-MB-435 melanoma = tested on: MDA-MB-435 melanoma
SW-620 colon = tested on: SW-620 colon
MCF7 breast = tested on: MCF7 breast
HCC-2998 colon = tested on: HCC-2998 colon
KM12 colon = tested on: KM12 colon
HCT-116 colon = tested on: HCT-116 colon

| Structure (SMILES) | growth (T-47D breast) | growth (BT-549 breast) | growth (MDA-MB-435 melanoma) | growth (SW-620 colon) | growth (MCF7 breast) | growth (HCC-2998 colon) | growth (KM12 colon) | growth (HCT-116 colon) |
| --- | --- | --- | --- | --- | --- | --- | --- | --- |
| CC1(C)N=C(N)N=C(N)N1c1cccc(CCc2ccccc2)c1 | 37.7% | 42.4% | 47.5% | 27.4% | 23.8% | 2.34% (active) | 21.9% | – |
| O=C(Cc1cccc(OC(F)(F)F)c1)Nc1ccc(CCCCc2nnc(NC(=O)Cc3ccccn3)s2)nn1 | 30.3% | 48.7% | 85.1% | 100% | 79.7% | 91% | 69.4% | – |
| N#CSc1c[nH]c2cccc(/C=C/C(=O)/C=C(O)/C=C/c3cccc4[nH]cc(SC#N)c34)c12 | -10.5% (active) | -23.7% (active) | -83.8% (active) | -43% (active) | -41.6% (active) | -57.8% (active) | -16.9% (active) | -92% (active) |
| [2H]C([2H])([2H])Oc1ccc(F)cc1/C=C/C(=O)/C=C(/C=C/c1cc(F)ccc1OC([2H])([2H])[2H])OB(F)F | 54.2% | 87.7% | 70.8% | 45.1% | 37% | 114% | 101% | – |
| CN(CCCNC(=O)Cc1ccc2ccc3cccc4ccc1c2c34)CCCNc1cc(-c2ccc3ccccc3c2)nc2ccccc12 | -67% (active) | -4.41% (active) | -63.4% (active) | -69.4% (active) | -86.2% (active) | -89.1% (active) | -80% (active) | – |
| CCS/C(Nc1ccccc1)=C(\C#N)C(=O)Nc1ccc(OC)cc1 | 25.4% | 40.5% | -47.9% (active) | 18% | 19% | 55.2% | 31% | 14.3% |
| CCCC(CC)(C(=O)Nc1ccc2nc(C)cc(N)c2c1)C(=O)Nc1ccc2nc(C)cc(N)c2c1 | 106% | 101% | 108% | 112% | 102% | 111% | 109% | – |
| CS(=O)(=O)Nc1cc(-c2ccc3ncc(C#N)c(Nc4ccc(F)c(Cl)c4)c3c2)cnc1Cl | -13.3% (active) | -14.5% (active) | 2.34% (active) | 5.69% (active) | 4.03% (active) | 6.92% (active) | 8.82% (active) | – |
| N#Cc1c(Nc2ccc(N3CCOCC3)cc2)nc(SCC(=O)c2ccc(Br)cc2)nc1-c1ccccc1 | 102% | 115% | 109% | 109% | 94.8% | 100% | 103% | – |
| O=S1(=O)C=C(c2ccccc2)C(c2ccccc2)=C1 | -63.4% (active) | 79.6% | 25.4% | -82.9% (active) | 6.2% (active) | 15.5% | 16.5% | – |
| CC1=CCC(OC(=O)C(C)(C)CC(O)(C(C)O)C(O)C2(C)C=CC(Cc3ccc(C(C)C)cc3)(C(C)C)CC2)(C(C)C)CC1 (centres undefined) | 98.9% | 109% | 94.1% | 92.6% | 102% | 103% | 105% | – |
| CN(Cc1ccccc1)c1nc(Cl)c(C2CC(c3ccccc3)=NN2c2ccccc2)s1 (centres undefined) | 71.9% | 118% | 98% | 101% | 82.4% | 93% | 89.7% | – |
| Cc1nn(-c2cc(NC3CCC(O)CC3)c3c(=O)[nH]c(CCC(F)(F)F)cc3c2)c2c1C(=O)CC(C)(C)C2 (centres undefined) | 62.9% | 43.8% | 19.3% | 24.1% | 26.5% | 10.9% | 23.4% | – |
| CC1(C)CC[C@]2(C(=O)N[C@H](CO)Cc3ccccc3)CC[C@]3(C)C(=CC[C@@H]4[C@@]5(C)CCCNC(C)(C)[C@@H]5CC[C@]43C)[C@@H]2C1 | 69.8% | 89.9% | 73.4% | 79.8% | 83.9% | 56% | 96% | – |
| COc1ccc(/C=C/C(c2cc(OC)c(OC)c(OC)c2)n2cncn2)cc1 (centres undefined) | 30.8% | 45.5% | -9.62% (active) | 26.6% | 22.5% | 84.2% | 30.7% | – |
| O=C(NCc1cccc(CNC(=O)Nc2nc3ccccc3[nH]2)c1)Nc1nc2ccccc2[nH]1 | 15.9% | 29.3% | -74.9% (active) | -41.6% (active) | -43.7% (active) | 17.9% | -41.9% (active) | – |
| CC1=C2[C@@H](CC1)[C@]1(C)O[C@@](C3CCCCC3)(C[C@H]1OC(=O)CO)[C@H]2OC(=O)/C=C/c1ccccc1 | 46.1% | -1.1% (active) | 95.9% | 86.5% | 57.6% | 81.8% | 79.6% | – |

| Structure (SMILES) | growth (T-47D breast) | growth (BT-549 breast) | growth (MDA-MB-435 melanoma) | growth (SW-620 colon) | growth (MCF7 breast) | growth (HCC-2998 colon) | growth (KM12 colon) | growth (HCT-116 colon) |
| --- | --- | --- | --- | --- | --- | --- | --- | --- |
| CC(C)N1C(=O)/C(=c2\sc3n(c2=O)C2C(NN=3)N(C)C(=O)N2C)c2ccccc21 (centres undefined) | 64.8% | 72.1% | -21.2% (active) | 29.6% | 21.4% | 78.8% | 44.2% | – |
| N#Cc1c(-c2ccccc2)nc(SCC(O)CN2CCOCC2)nc1N1CCOCC1 (centres undefined) | 26% | 29.5% | 53% | 78.6% | 4.99% (active) | 72.9% | 69.1% | – |
| C=C1C(=O)O[C@H]2[C@H]1CC/C(COC(=O)/C=C/C(=O)OC/C1=C/CC[C@@]3(C)O[C@H]3[C@H]3OC(=O)C(=C)[C@@H]3CC1)=C\CC[C@@]1(C)O[C@@H]21 | 32.9% | 93.9% | 80.4% | 6.25% (active) | 22.2% | 106% | 90% | – |
| CCc1ccc(CCC(=O)Nc2ncc(Cc3ccccc3)s2)o1 | 42.5% | 63.5% | -54.8% (active) | 28% | 18.7% | 35.6% | 18.4% | – |
| Cc1ccc(-c2csc(N(C(=O)N3CCN(c4cc5c(cc4F)c(=O)c(C(=O)O)cn5C4CC4)CC3)c3ccccc3)n2)cc1 | 13% | -2.16% (active) | 14.9% | 19.1% | 7.97% (active) | 13.1% | 4.3% (active) | – |
| COc1ccc2c(c1)c(/C(O)=C1\COC(=O)C1=O)cn2Cc1ccc(F)cc1 | 114% | 110% | 109% | 101% | 107% | 108% | 109% | – |
| Cc1ccc(CNc2c3ccccc3nc3ccccc23)cc1 | 25.1% | 71.3% | 31.2% | 20.2% | 9.04% (active) | -2.62% (active) | 23.4% | 12% |
| Nc1ccc(-c2csc(-n3[nH]c(=O)ccc3=O)n2)cc1 | 98.5% | 92% | 103% | 104% | 86.6% | 112% | 104% | – |
| CN1CCN(c2ccc3nc4c(nc3c2C(F)(F)F)C(=O)c2ncccc2C4=O)CC1 | -28.4% (active) | -97% (active) | -91.8% (active) | 4.71% (active) | -57% (active) | -26.9% (active) | 13% | – |
| C[C@]1(O)CC(=O)[C@]2(O)C3=C(C=C[C@]2(O)C1)C(=O)c1c(O)cccc1C3=O | -45.5% (active) | 45.2% | -79.8% (active) | -55.5% (active) | -60.2% (active) | 94.7% | 77.8% | – |
| COc1ccc(/C=C/c2c(C(=O)/C=C/c3ccccc3)c(C)nc3ccccc23)cc1 | 12.9% | 31.4% | -33% (active) | 2% (active) | 12.8% | 12.3% | 3.01% (active) | – |
| CCN1C(=O)N(CC)C2C1NN=c1s/c(=C\c3ccc(C(F)(F)F)cc3)c(=O)n12 (centres undefined) | 64.7% | 9.68% (active) | -26.5% (active) | 20.7% | 15.9% | 9.59% (active) | 15.2% | – |
| O=C(CCCCCCN1CC(=O)N2[C@H](c3ccc(Br)cc3)c3[nH]c4ccccc4c3C[C@@H]2C1=O)NO | 9.61% (active) | 55.1% | 26.2% | 20.4% | 28.4% | 67.5% | 60.9% | – |
| COc1cc(/C=C/C(=O)c2ccc(-n3cc(CN4CCN(c5cc6c(cc5F)c(=O)c(C(=O)O)cn6C5CC5)CC4)nn3)cc2)ccc1O | 75.3% | 90.4% | 74% | 85.4% | 37.6% | 59.3% | 29.9% | – |
| CC(=O)ON1CCCC(P(=O)(OCCSC(=O)C(C)(C)C)OCCSC(=O)C(C)(C)C)C1=O (centres undefined) | 14.8% | 30.9% | 48.5% | 30.9% | 13.9% | 11% | 5.16% (active) | – |
| COc1ccc(/C=C(/c2ccccc2)[N+](=O)[O-])c(OC)c1 | -6.78% (active) | -17.7% (active) | -21.6% (active) | -71.3% (active) | 3.58% (active) | -71.4% (active) | -32.4% (active) | – |
